This is a sample that favours compounds with a hit; in the whole collection about 9.2% have one here.
Rab9 promoter act: activates the Rab9 promoter; Huh7 Rab9 promoter-luciferase reporter, luminescence, 24 h; AID 485297; Potency, µM (titrated, usually from 9.22 µM), for inactives: at the top dose activation, negative = inhibition, usual class: activators; 320,000 tested, 2.8% active; note: % of control where 0% means no effect; nearly all actives have a fitted effect of over 60% in size
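Promoter activation is measured as luciferase luminescence in Huh7 cells stably transfected with a Rab9 promoter–luciferase construct, following 24 h compound exposure at 37 °C and 10 min reagent incubation at ambient temperature.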
SMN2 splice enh: SMN2 splice variant enhancement | Potency, µM (highest dose often 46.1 µM), inactives show at the top dose activity change, positive = activation, hits mostly activators | 210,000 tested, 2.8% active | AID 1458 | HEK293 SMN2-luciferase splicing reporter, luminescence, 30-36 h; note: % of control where 0% means no effect; nearly all actives have a fitted effect of over 55% in size
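HEK293 cells carry an SMN2 […]–luciferase reporter in which exon 7 inclusion puts luciferase in frame. Cells were plated 10-12 h before compound addition, then incubated 30-36 h at 37C. ONE-Glo luminescence was read; sodium butyrate at 4.5 mM final served as control.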
NPC1 prom act: NPC1 promoter activation. Potency, µM (doses to about 9.22 µM), for inactives: at the top dose activation, usual class: activators. AID 485313. Huh7 NPC1 promoter luciferase reporter, 24 h. 320,000 tested, 2.4% active; note: % of control where 0% means no effect; nearly all actives have a fitted effect of over 60% in size
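Stable NPC1-promoter luciferase Huh7 line; cpd (DMSO) 24 h, 37 °C, 5% CO2; Amplite luciferase reagent 10 min RT; luminescence readout. qHTS format.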
FLuc modulator: inhibits or activates purified firefly luciferase, miR-21 counter-screen; purified FLuc, Km substrates, luminescence inhibition; Potency, µM (doses to about 57.5 µM), without a hit: top-dose activity change, negative = inhibition, most hits filed as inhibitors; 360,000 tested, 6.9% active;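 note: plate controls were vehicle for no effect and reference inhibitor for full effect; nearly all actives have a fitted effect of over 55% in size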
Target sequence (P08659 whole entry, looked up): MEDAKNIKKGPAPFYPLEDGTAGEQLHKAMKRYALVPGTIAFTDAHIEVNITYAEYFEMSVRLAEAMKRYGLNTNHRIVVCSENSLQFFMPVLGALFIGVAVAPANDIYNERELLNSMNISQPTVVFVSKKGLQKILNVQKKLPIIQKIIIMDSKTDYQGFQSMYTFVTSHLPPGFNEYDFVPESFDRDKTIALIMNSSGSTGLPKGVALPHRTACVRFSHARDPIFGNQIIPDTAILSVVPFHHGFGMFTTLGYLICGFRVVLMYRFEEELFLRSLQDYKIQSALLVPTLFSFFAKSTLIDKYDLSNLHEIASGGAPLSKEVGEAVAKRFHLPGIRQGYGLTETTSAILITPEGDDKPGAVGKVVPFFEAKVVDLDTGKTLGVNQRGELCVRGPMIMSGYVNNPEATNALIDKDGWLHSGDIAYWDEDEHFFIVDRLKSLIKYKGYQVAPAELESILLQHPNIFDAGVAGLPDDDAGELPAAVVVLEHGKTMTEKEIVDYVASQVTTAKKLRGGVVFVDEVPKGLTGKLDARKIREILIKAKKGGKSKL
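Purified P. pyralis luciferase (10nM final) with 10uM D-luciferin and 10uM ATP (Km levels) in 50mM Tris acetate pH 7.5, 10mM Mg acetate, 0.01% Tween-20, 0.05% BSA; qHTS 6-point titration, ~60 µM downward; luminescence read.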
ELG1 genotox: genotoxicity induction in ELG1-luciferase HEK293T cells | HEK293T ELG1-luciferase reporter, luminescence, 16 h | Potency, µM (titrated, usually from 46 µM), without a hit: at the highest dose activity change, positive = activation, actives largely listed as activators | 330,000 tested, 1.3% active; note: % of control where 0% means no effect; nearly all actives have a fitted effect of over 60% in size
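Reporter readout depends on ELG1 protein level, which increases with genetic stress. After 16 hr compound exposure at 37 °C, luciferase activity was quantified using ONE-Glo.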
ELG1 repair inh: inhibitors of ELG1-dependent DNA repair in HEK293T cells; HEK293T ELG1-luciferase reporter, luminescence, 16 h; DNA damage induced by 5-fluorouridine; Potency, µM (titrated, usually from 46.1 µM), inactives show at the top dose activity change, negative = inhibition, hits mostly inhibitors; 330,000 tested, 2.3% active; note: % is set by controls: 0 for no effect and ±100 for the full control effect; nearly all actives have a fitted effect of over 55% in size
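Step one: seed 2,000 cells per well. Step two: pin-transfer compound or DMSO alongside 5-fluorouridine. Step three: incubate 16 hr, 37 °C, 5% CO2. Step four: add ONE-Glo, wait 30 min, read luminescence.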
Starred values were filed as active, the others as inactive. Calls come from the whole dose curve; as a rule, active = well fitted curve in the direction sought with a large enough effect; inconclusive = small, poorly fitted or top-dose-only effect, or another doubt; inactive = no such curve, though single readings can be large; an effect the other way counts as inactive or inconclusive. Potency is the fitted concentration of half-maximal effect.

Results for Cc1ccc(CSc2ncc(Cl)c(C(=O)NCCc3ccc(S(N)(=O)=O)cc3)n2)cc1 ?
SMN2 splice enh: -21%; FLuc modulator: -12%

How did CCN(CC)S(=O)(=O)c1ccc2oc(SCC(=O)Nc3cc(C)on3)nc2c1 do in these assays?
Rab9 promoter act: -2%; NPC1 prom act: -6%; FLuc modulator: -1%; ELG1 genotox: -1%; ELG1 repair inh: 10µM*

Results for COc1ccc(Cc2nc3ccc(C(=O)N4CCCCC4CCO)cc3o2)cc1 (stereo not drawn) ?
Rab9 promoter act: -4%; NPC1 prom act: 9%; FLuc modulator: -7%; ELG1 genotox: 2%; ELG1 repair inh: -3%

How did COc1ccc(C(=O)Nc2nc3ccccc3[nH]2)cc1 do in these assays?
Rab9 promoter act: inconclusive; NPC1 prom act: 0.11µM*; FLuc modulator: 0.19µM*; ELG1 genotox: inconclusive; ELG1 repair inh: inconclusive

What do the screens show for `COc1ccc(CCNC(=O)c2cnc3sc(N4CCC(C)CC4)nn3c2=O)cc1OC`?
FLuc modulator: -3%

How did NNC(=O)c1ccc(COc2ccc3c(c2)CCC3)o1 do in these assays?
Rab9 promoter act: 4µM*; SMN2 splice enh: 16µM*; NPC1 prom act: inconclusive; FLuc modulator: inconclusive; ELG1 genotox: 3%; ELG1 repair inh: inconclusive

How did CCCCCCCCC[n+]1cccc2c3ccccc3ccc21 do in these assays?
Rab9 promoter act: -42%; SMN2 splice enh: -69%; NPC1 prom act: -49%; FLuc modulator: 5%; ELG1 genotox: -10%; ELG1 repair inh: inconclusive

How did O=C(Nc1cccc(Cl)c1)OCCOc1ccccc1 do in these assays?
Rab9 promoter act: inconclusive; NPC1 prom act: inconclusive; FLuc modulator: 21µM*; ELG1 genotox: 15%; ELG1 repair inh: inconclusive

Results for CCc1ccc(NC(=O)c2onc(C)c2Cl)cc1 ?
Rab9 promoter act: 2µM*; SMN2 splice enh: 14µM*; NPC1 prom act: 2.5µM*; FLuc modulator: 3.4µM*; ELG1 genotox: 5.2µM*; ELG1 repair inh: inconclusive

Results for Cc1cc(C(=O)COC(=O)Cc2ccc(Br)cc2)c(C)n1C ?
Rab9 promoter act: -1%; NPC1 prom act: 1%; FLuc modulator: inconclusive; ELG1 genotox: -1%; ELG1 repair inh: 9%

Results for CC(C)=CCC/C(C)=C/CNC(=O)C[C@H]1C[C@H](C(=O)N2CCOCC2)[C@@]2(CCC3CCCC3)c3[nH]c4cc(CCC(=O)N(C)C)ccc4c3CCN2C1=O ?
ELG1 genotox: -1%; ELG1 repair inh: 23µM*

What do the screens show for `CN(Cc1ccccc1)C(=O)c1ccc(NC(=O)Cc2cccc(NC(=O)C3CCCN(C(=O)C4CCCCC4)C3)c2)cc1` (stereo not drawn)?
Rab9 promoter act: -2%; NPC1 prom act: 2%; FLuc modulator: -10%; ELG1 genotox: -4%; ELG1 repair inh: 15µM*

What do the screens show for `CC(Sc1ccccc1)C(=O)NNC(=O)c1csc(N2CCOCC2)n1` (stereo not drawn)?
Rab9 promoter act: -3%; NPC1 prom act: 0%; FLuc modulator: 0%; ELG1 genotox: 1%; ELG1 repair inh: 7%

How did COc1cccc(OCc2cc(C(=O)NC3CCOCC3)no2)c1 do in these assays?
Rab9 promoter act: inconclusive; NPC1 prom act: inconclusive; FLuc modulator: 24µM*; ELG1 genotox: inconclusive; ELG1 repair inh: inconclusive

Results for C/C(=N/OC(=O)C1CC1c1ccccc1)c1ccccc1 (stereo not drawn) ?
Rab9 promoter act: 0%; SMN2 splice enh: -35%; NPC1 prom act: -1%; FLuc modulator: 19µM*; ELG1 genotox: inconclusive; ELG1 repair inh: -2%

Results for CC(=O)Nc1cccc(OCc2cnc(Cl)s2)c1 ?
Rab9 promoter act: 6%; SMN2 splice enh: 19%; NPC1 prom act: -2%; FLuc modulator: -20%; ELG1 genotox: 13%; ELG1 repair inh: inconclusive

How did Cc1cnc(C(=O)Nc2nnc(C(C)C)s2)cn1 do in these assays?
Rab9 promoter act: 2.8µM*; SMN2 splice enh: 13µM*; NPC1 prom act: 2.5µM*; FLuc modulator: inconclusive; ELG1 genotox: 9.2µM*; ELG1 repair inh: inconclusive

How did COCCNC(=O)/C(C#N)=C/c1ccc(OCC(=O)NC2CCCCC2)cc1 do in these assays?
Rab9 promoter act: 0%; SMN2 splice enh: -1%; NPC1 prom act: 7%; FLuc modulator: -11%; ELG1 genotox: -1%; ELG1 repair inh: -16%

What do the screens show for `Cn1cccc1-c1nc2ccc(NC(=O)c3cccs3)cc2[nH]1`?
Rab9 promoter act: 3%; SMN2 splice enh: 41%; NPC1 prom act: 0%; FLuc modulator: inconclusive; ELG1 genotox: inconclusive; ELG1 repair inh: inconclusive

What do the screens show for `CN1C(=O)N(CC(=O)N2CCN(c3ccccc3F)CC2)C(=O)C12CCCCC2`?
Rab9 promoter act: 1%; NPC1 prom act: -2%; FLuc modulator: 1%; ELG1 genotox: 0%; ELG1 repair inh: 1%

How did CCOCCCn1c(SCC(=O)NCc2ccccc2)nc2c(sc3ccccc32)c1=O do in these assays?
FLuc modulator: 5%

Results for O=C(NNC(=O)c1csc(-c2cccnc2)n1)c1ccccc1 ?
Rab9 promoter act: -3%; NPC1 prom act: 12%; FLuc modulator: inconclusive; ELG1 genotox: 1%; ELG1 repair inh: -18%

What do the screens show for `COc1ccc(-n2cc3ccc([N+](=O)[O-])cc3n2)cc1`?
Rab9 promoter act: 0.45µM*; NPC1 prom act: 0.71µM*; FLuc modulator: 0.95µM*; ELG1 genotox: inconclusive; ELG1 repair inh: inconclusive

Results for Cc1c(-c2ccccc2)oc2c(C(=O)OCC(=O)Nc3ccc(F)cc3)cccc2c1=O ?
Rab9 promoter act: 1%; SMN2 splice enh: -15%; NPC1 prom act: 5%; FLuc modulator: -3%; ELG1 genotox: -6%; ELG1 repair inh: 10µM*

How did COc1cc2c(cc1OC)C(C)N(C(=O)c1cccc([N+](=O)[O-])c1)CC2 (stereo not drawn) do in these assays?
Rab9 promoter act: -3%; SMN2 splice enh: inconclusive; NPC1 prom act: 1%; FLuc modulator: 0%; ELG1 genotox: -9%; ELG1 repair inh: 18µM*

Results for Cc1cccc(N2CCN(C(=O)COc3ccc4c(C)cc(=O)oc4c3C)CC2)c1C ?
Rab9 promoter act: -8%; NPC1 prom act: -3%; FLuc modulator: -1%; ELG1 genotox: -5%; ELG1 repair inh: 26µM*

Source: PubChem BioAssay
